Source: PubChem BioAssay (NCI)
This is part of a sample that, as a whole, favours compounds with a hit. Of some 79,000 tested, about 15% had one in any assay. Values without a mark were called inactive. Calls of active or inactive are those of the source. Rule as the data show it: active = growth inhibition above about 70%; inactive = the rest.

Experiment: NCI Yeast Anticancer Drug Screen. Data for the mgt1 strain (AID 153)
Settings: S. cerevisiae mgt1 mutant growth inhibition, active compounds read high
Method: Growth inhibition of yeast strains with defined genetic alterations is measured as a screen for potential anti-cancer activity. Selected strains with alterations in DNA damage repair or cell cycle control were exposed to compounds and growth inhibition was measured relative to vehicle treated controls. The strain used in this assay is mgt1

| Compound | growth inhibition (at 1.2 µM) [%] | growth inhibition (at 3.7 µM) [%] | growth inhibition (at 11.0 µM) | growth inhibition (at 33.0 µM) | growth inhibition (at 100.0 µM) |
| --- | --- | --- | --- | --- | --- |
| Cc1ccc(S(=O)(=O)Nc2cccc3cccnc23)cc1 | 14 | -5 | 25% | 77% (active) | 79% (active) |
| N#C/C(=C\NC(=S)Nc1ccc(S(N)(=O)=O)cc1)C(=O)c1ccc2ccccc2c1 | -2 | -3 | -3% | -12% | 0% |
| N#CCC(=O)N/N=C(\c1ccccc1)C(c1ccccc1)C1(O)C(=O)Nc2c(Cl)ccc(Cl)c21 (stereo not given) | 1 | -1 | -3% | -2% | 19% |
| COC(=O)/C(C#N)=C\NC(=S)C(N)=S | 9 | 21 | 79% (active) | 99% (active) | 98% (active) |
| COC(=O)C(=O)c1c(-c2ccc(Cl)c(Cl)c2)[nH]c2[nH]n(-c3ccccc3)c(=O)c2c1=O | -2 | -2 | 44% | 68% | 68% |
| O=[N+]([O-])c1cc(Cl)ccc1S(=O)(=O)c1ccc(Cl)cc1[N+](=O)[O-] | -29 | -27 | 0% | 84% (active) | 78% (active) |
| CCCCN(CCCC)c1ccc(N=Nc2ccc(S(=O)(=O)O)cc2)cc1 | 19 | 39 | 92% (active) | 97% (active) | 97% (active) |
| Cc1cccc2c1C1c3c(C)cccc3C(CC(=O)O)CC1CC2 (stereo not given) | 0 | 47 | 98% (active) | 97% (active) | 92% (active) |
